Compound activity as filed in PubChem BioAssay.
Most compounds without a hit are left out; they make up all but 11% or so of the library.
PNC assembly inh – blocks assembly of the perinucleolar compartment. PC3M PTB-GFP, PNC prevalence imaging, 16 h; active compounds read low. activity change (PNC), negative = inhibition, % at 10 µM. actives 3.1% (n = 140,000). AID 2417;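 active means readout at or below -70, meaning at least 70% loss of cells showing the perinucleolar compartment, a nuclear body marking cancer cells; inconclusive means readout between -30 and a set limit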;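 further: plate controls were DMSO wells for no effect and camptothecin positive control wells for full effect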
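Read-out is percentage of cells bearing a perinucleolar compartment, from automated 20x imaging of fixed, Hoechst-stained PC3M PTB-GFP cells. Cells were seeded 4 h, then exposed 16 h to compound (23 nl of library stock) in duplicate plates.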
ALDH1A1 inh – ALDH1A1 (human) enzyme inhibition | Purified ALDH1A1, NADH fluorescence, propionaldehyde substrate | Potency, µM (highest dose often 75.3 µM), inactives show top-dose activity, negative = inhibition, usual class: inhibitors | actives 7.3% (n = 220,000) | AID 1030; active means well fitted inhibition curve with a large enough effect, not every such curve was filed as active; inconclusive means small, poorly fitted or top-dose-only effect, or another doubt; inactive means no such curve, though single readings can be large or run the other way;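 further: potency means the concentration at half of the fitted maximal effect; plate controls were no enzyme wells and a reference inhibitor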
CBFb-RUNX1 inh – inhibitors of human CBF-beta and RUNX1 interaction; Q01196+Q13951; AlphaScreen CBFb-His/RUNX1-biotin binding, biochemical; Potency, µM (highest dose often 59.8 µM), for the others: at the top dose activity, negative = inhibition, usual class: inhibitors; 230,000 tested, under 10 active; AID 1477; further: % of control where 0% means no effect
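Proteins preincubated together for 20 min at RT before compound addition; 15 min later, nickel and streptavidin beads were added and left 90 min prior to AlphaScreen measurement.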
HTT ATP protect – cytoprotection in Huntington HTT-Q103 PC12 cell model; PC12 HTT-Q103 induced, cytoprotection, ATP luminescence, 40 h; Potency, µM (highest dose often 56.4 µM), for inactives: cytoprotection (ATP increase), usual class: activators; actives 0.14% (n = 230,000); AID 1471; further: potency means the concentration at half of the fitted maximal effect; % of control where 0% means no effect; nearly all actives have a fitted effect of over 45% in size
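PC12 cells with ecdysone-inducible HTT exon 1 Q103-GFP, induced with 100 nM tebufenozide and co-treated with library compounds in a dose series (1536-well, 1500 cells/well). Cytoprotection read as ATP content by ATPlite luminescence.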
HPGD block – HPGD (human) dehydrogenase inhibition; actives 4.3% (n = 150,000); AID 894; purified HPGD, NADH fluorescence kinetic, PGE2 substrate; Potency, µM, for inactives: at the top dose activity change, negative = inhibition, usual class: inhibitors; P15428; active means well fitted inhibition curve with a large enough effect, not every such curve was filed as active; inconclusive means small, poorly fitted or top-dose-only effect, or another doubt; inactive means no such curve, though single readings can be large or run the other way; further: potency means the concentration at half of the fitted maximal effect; on the % scale 0 is the no-effect control and ±100 the full control effect
Target sequence (P15428 whole entry, looked up): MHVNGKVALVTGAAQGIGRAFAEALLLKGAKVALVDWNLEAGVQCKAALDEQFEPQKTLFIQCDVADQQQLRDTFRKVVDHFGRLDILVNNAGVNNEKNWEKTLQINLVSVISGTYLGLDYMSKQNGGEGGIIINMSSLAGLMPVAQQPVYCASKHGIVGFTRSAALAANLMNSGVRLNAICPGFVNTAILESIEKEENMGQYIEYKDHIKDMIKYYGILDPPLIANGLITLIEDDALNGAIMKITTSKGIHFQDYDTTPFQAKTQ
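NADH formation kinetics: reaction with 30 uM PGE2 and 1 mM NAD+ (final), 20 nM enzyme, Tris-HCl pH 8 with Tween 20, after 15 min compound preincubation at room temperature. Fluorescence change, last versus first of five reads.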
HTT aggregate – reduces HttQ103-GFP aggregates in PC12 cells; PC12 HttQ103-GFP aggregates, Acumen cytometry, 40 h; Potency, µM (titrated, usually from 46.1 µM), for the others: top-dose activity change, negative = inhibition, actives largely listed as inhibitors; actives 1.1% (n = 220,000); AID 1688; further: potency means the concentration at half of the fitted maximal effect; on the % scale 0 is the no-effect control and ±100 the full control effect; nearly all actives have a fitted effect of over 60% in size
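Read-out: GFP aggregate count by laser scanning cytometer (488 nm excitation, 500-530 nm emission, 1–25 µm objects >6 SD above background). Cells: PC12, inducible HTTex1-Q103-GFP, 100 nM tebufenozide; compounds titrated.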
Starred values were filed as active, the others as inactive; [ ] = another dose, or the depositor's remark. Unless noted, the call rests on the fitted dose curve; in most records, active means well fitted curve in the direction sought with a large enough effect; inconclusive means small, poorly fitted or top-dose-only effect, or another doubt; inactive means no such curve, though single readings can be large; an effect the other way counts as inactive or inconclusive.

Results for O=C(c1cc(C(F)(F)F)cc(C(F)(F)F)c1)N1CCC2(CC1)CCN(c1ccccn1)CC2 ?
ALDH1A1 inh: -8%; HTT ATP protect: 1%; HPGD block: -30%

Results for CCNC(=O)CN(C1CCCCC1)S(=O)(=O)c1ccc(F)cc1 ?
PNC assembly inh: 11; ALDH1A1 inh: -2%; CBFb-RUNX1 inh: 14%; HTT ATP protect: -7%; HPGD block: -13%; HTT aggregate: -1%

How did NS(=O)(=O)c1ccc(CNC(=O)/C=C/c2ccco2)cc1 do in these assays?
CBFb-RUNX1 inh: -26%; HTT ATP protect: 18%[10 µM]; HTT aggregate: 5%[9.22 µM]

How did Cn1c2c(c(=O)n(C)c1=O)C(C(F)(F)F)(C(F)(F)F)N=C(CCC1CCCCC1)N2 do in these assays?
PNC assembly inh: -4; ALDH1A1 inh: -5%; CBFb-RUNX1 inh: 7%; HPGD block: -3%; HTT aggregate: inconclusive

Results for O=C1c2ccccc2C(=O)c2c(O)ccc(O)c21 ?
ALDH1A1 inh: 3%; CBFb-RUNX1 inh: inconclusive; HTT ATP protect: -74%; HPGD block: -9%

How did CCOc1ccc(NC(=O)C(c2ccccn2)N(C(=O)CCl)c2ccc(OCC)cc2)cc1 (stereo not drawn) do in these assays?
PNC assembly inh: -18; ALDH1A1 inh: 8.9µM*; CBFb-RUNX1 inh: inconclusive; HTT ATP protect: -12%[10 µM]; HPGD block: -13%; HTT aggregate: -9%

How did COc1ccc(C(=O)N2CCC[C@@]3(CCN(Cc4ccc(C#N)cc4)C3)C2)cc1 do in these assays?
ALDH1A1 inh: inconclusive; HTT ATP protect: 17%; HPGD block: 16µM*

What do the screens show for `Cc1ccc(C2(c3ccc(C)cc3)CC2C(=O)Nc2ccc([N+](=O)[O-])cc2O)cc1` (stereo not drawn)?
PNC assembly inh: -18; ALDH1A1 inh: -9%; CBFb-RUNX1 inh: -27%; HTT ATP protect: -68%; HPGD block: 14µM*; HTT aggregate: 7.1µM*

How did O=C(NCc1cccs1)C1CCN(c2ccc(S(=O)(=O)N3CCOCC3)cc2Cl)CC1 do in these assays?
PNC assembly inh: -124*; ALDH1A1 inh: 0%; CBFb-RUNX1 inh: -3%; HTT ATP protect: -66%; HPGD block: -21%; HTT aggregate: inconclusive

Results for Cc1ccc(S(=O)(=O)N(C)CC(=O)N2CCN(C(=O)c3ccco3)CC2)cc1 ?
PNC assembly inh: 3; ALDH1A1 inh: inconclusive; CBFb-RUNX1 inh: 2%; HTT ATP protect: 17%; HPGD block: -4%; HTT aggregate: 11%

How did Cc1ccc(CC(NC(=O)c2ccccc2)C(=O)NCC(=O)O)cc1 (stereo not drawn) do in these assays?
PNC assembly inh: 4; ALDH1A1 inh: 7%; CBFb-RUNX1 inh: 3%; HTT ATP protect: -2%; HPGD block: -9%; HTT aggregate: 0%

What do the screens show for `CCOC(=O)N1CCN(c2c(NCCOC)c(=O)c2=O)CC1`?
PNC assembly inh: -25; ALDH1A1 inh: 32µM*; CBFb-RUNX1 inh: -3%; HTT ATP protect: -1%; HPGD block: -15%; HTT aggregate: -5%

How did CCN(CC)c1ccc(CNc2ccc(Br)cn2)cc1 do in these assays?
PNC assembly inh: -14; ALDH1A1 inh: 7.1µM*; CBFb-RUNX1 inh: -18%; HTT ATP protect: 13%[10 µM]; HPGD block: -19%; HTT aggregate: 8%

Results for CC1(C)COC(c2cc([N+](=O)[O-])ccc2Cl)=N1 ?
PNC assembly inh: 8; ALDH1A1 inh: 3%; CBFb-RUNX1 inh: 6%; HTT ATP protect: -9%; HPGD block: -7%; HTT aggregate: -11%

How did CN(C)c1ccc(CNC(=O)C2CCN(S(=O)(=O)c3ccc4c(c3)CCC(=O)N4)CC2)cc1 do in these assays?
PNC assembly inh: 13; ALDH1A1 inh: 18µM*; CBFb-RUNX1 inh: -6%; HTT ATP protect: -6%; HPGD block: -15%; HTT aggregate: 28%

How did COCC(C)NC(=O)c1noc2c1CCc1cc(OC)ccc1-2 (stereo not drawn) do in these assays?
PNC assembly inh: 1; ALDH1A1 inh: -10%; CBFb-RUNX1 inh: -4%; HTT ATP protect: -27%; HPGD block: -13%; HTT aggregate: inconclusive

How did CCOC(=O)c1ccc(Nc2cc(C)nc3ncnn23)cc1 do in these assays?
PNC assembly inh: inconclusive; ALDH1A1 inh: 10µM*; CBFb-RUNX1 inh: -3%; HTT ATP protect: -21%; HPGD block: -24%; HTT aggregate: 13%
